Results on eight compounds are retold here after PubChem BioAssay (NCI).

What all share (experiment): NCI-60 one-dose screen, 48 h (100 = growth as untreated, 0 = no growth, -100 = all killed)
The test system of experiment [1] is SK-MEL-2 melanoma. The settings on record: 10 µM unless noted.
The subject of experiment [2] is EKVX NSCLC. The settings on record: 10 µM unless noted.
Experiment [3] concerns SN12C renal. The conditions noted are these: 10 µM unless noted.
The test system of experiment [4] is UO-31 renal. The settings on record: 10 µM unless noted.
The subject of experiment [5] is TK-10 renal. The conditions noted are these: 10 µM unless noted.
The test system of experiment [6] is A498 renal. The conditions noted are these: 10 µM.
Experiment [7] relates to HL-60(TB) leukemia. The settings on record: 10 µM unless noted.
The test system of experiment [8] is CCRF-CEM leukemia. The settings on record: 10 µM unless noted.
The test system of experiment [9] is MOLT-4 leukemia. The settings on record: 10 µM unless noted.
For experiment [10], the system named is SR leukemia. The settings on record: 10 µM unless noted.
For experiment [11], the system named is RPMI-8226 leukemia. The conditions noted are these: 10 µM unless noted.
Experiment [12] concerns OVCAR-8 ovarian. The settings on record: 10 µM unless noted.
Experiment [13] has as its system OVCAR-5 ovarian. The settings on record: 10 µM unless noted.
Experiment [14] deals with OVCAR-4 ovarian. The conditions noted are these: 10 µM unless noted.
Experiment [15] concerns SK-OV-3 ovarian. The settings on record: 10 µM unless noted.
Experiment [16] has as its system IGROV1 ovarian. The conditions noted are these: 10 µM unless noted.
Experiment [17] has as its system OVCAR-3 ovarian. The conditions noted are these: 10 µM unless noted.
The test system of experiment [18] is HS 578T breast. The settings on record: 10 µM unless noted.
Experiment [19] concerns ACHN renal. The settings on record: 10 µM unless noted.
The test system of experiment [20] is CAKI-1 renal. The settings on record: 10 µM unless noted.

Each structure is given as a SMILES string. Compounds without any hit were thinned out: in the full panel of roughly 83,000, 20% have a hit.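 Growth was measured after 48 h exposure to one concentration of compound in 96-well plates. Values under 10 count as active.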 A number with no mark means an inactive call. Activity calls are given as the source filed them.

As to `CCCCCCCCC(CO)NCCc1ccccc1` (stereo unspecified), the growth was 96.3% in [1]; 119% in experiment [2]; 99.4% in experiment [3]; 88.1% in experiment [4]; 98.8% in experiment [5]; 95.2% in experiment [6]. Moreover, the growth in [7] is 70.1%; in experiment [8], 62%; in experiment [9], 60.5%; in experiment [10] it was 76.7%; in [11] it was 80.4%; in experiment [12] it was 81.1%. In addition, the growth in experiment [13] is 101%; in experiment [14], 108%; in experiment [15], 102%; in experiment [16] it was 105%; in [17], 107%; in [18] it was 106%.
For the compound `COC(=O)[C@@H](C)C[C@H](Cc1ccccc1)NC(=O)c1csc([C@@H](C[C@H](C(C)C)N(C)C(=O)[C@@H](NC(=O)[C@H]2CCCCN2C)c2ccc(F)cc2)OC(C)=O)n1`, the growth is 30.2% in [1]; 29.8% in experiment [2]; 15.4% in [3]; 35.2% in experiment [4]; 19.4% in experiment [19]; 14% in experiment [20]. Moreover, the growth in experiment [7] was -42.6% (active); in experiment [8], 8.77% (active); in [9], 8.23% (active); in [10] it was 6.27% (active); in experiment [11], 17.9%; in experiment [12], 26.8%. Further, the growth in [13] is 20.7%; in experiment [14], 48.4%; in experiment [15], 21.2%; in experiment [16], 27%; in experiment [17], -17% (active); in experiment [18] it was 1.1% (active).
Take `COC(=O)[C@@H](C)C[C@H](Cc1ccccc1)NC(=O)c1csc([C@@H](C[C@H](C(C)C)N(C)C(=O)[C@@H](NC(=O)CN(C)C)C2CC2)OC(C)=O)n1`: the growth is 11.6% in experiment [1]; 46.3% in experiment [2]; 46.8% in [3]; 45.5% in experiment [5]; 25.3% in [19]; 63.5% in [20]. In addition, the growth is 0.468% (active) in [6]; -27% (active) in experiment [7]; 10.3% in [8]; 16.6% in experiment [9]; 3.74% (active) in experiment [10]; 34.3% in experiment [11]. Further, the growth in [12] is 20.1%; in experiment [13] it was 56.3%; in experiment [14], 54.4%; in experiment [15] it was 42.2%; in experiment [16], 28.4%; in experiment [17], 1.63% (active). For the same compound, the growth in experiment [18] was 32.3%.
Turning to `COC(=O)[C@@H](C)C[C@H](Cc1ccccc1)NC(=O)c1csc([C@@H](C[C@H](C(C)C)N(C)C(=O)C2(NC(=O)[C@H]3CCCCN3C)CC2)OC(C)=O)n1`, the growth is 34.1% in experiment [1]; 29.1% in experiment [2]; 31.3% in experiment [3]; 48% in [4]; 32.4% in experiment [19]; 59.8% in experiment [20]. Further, the growth is -5.45% (active) in [6]; -46.1% (active) in experiment [7]; 3.37% (active) in experiment [8]; 9.45% (active) in [9]; 11% in experiment [10]; 12.8% in experiment [11]. Further, the growth in experiment [12] is 23.3%; in [13], 20.3%; in experiment [14] it was 44.5%; in experiment [15] it was 19.1%; in experiment [16], 27.1%; in experiment [17], -16.4% (active). In addition, the growth in experiment [18] was 12%.
With `Clc1ccc(COC(Cn2ccnc2)c2ccc(Cl)cc2Cl)cc1` (stereo unspecified), the growth was 68.9% in experiment [1]; 30.7% in experiment [2]; 68.4% in [3]; 20.7% in experiment [4]; 62% in experiment [5]; 21.4% in [20]. Also, the growth in experiment [6] is 43.4%; in experiment [7], -40.2% (active); in experiment [8] it was 30.6%; in [9], -28.4% (active); in experiment [10], -25.9% (active); in [11], 39.7%. Moreover, the growth in [12] is 51.8%; in [14], 54%; in experiment [15], 91.2%; in experiment [16], 35%; in [17] it was 40.4%; in [18], 69.2%.
Take `CC(=O)ONc1ccc([N+](=O)[O-])c(C(F)(F)F)c1`: the growth is 102% in [1]; 87.6% in experiment [2]; 107% in experiment [3]; 77.2% in experiment [4]; 112% in experiment [5]; 103% in experiment [6]. Besides, the growth in experiment [7] was 90%; in experiment [8], 97.7%; in [9], 96.4%; in experiment [10] it was 103%; in experiment [11], 93.9%; in experiment [12], 109%. The growth in experiment [13] is 103%; in [14], 98.2%; in experiment [15] it was 94.7%; in [16], 107%; in [17] it was 104%; in experiment [18], 90.7%.
As to `C[C@@H]1O[C@@H](O[C@H]2C[C@@H](O)[C@]3(CO)C4C(CC[C@]3(O)C2)[C@@]2(O)CC[C@H](C3=CC(=O)OC3)[C@@]2(C)C[C@H]4O)[C@H](O)[C@H](O)[C@H]1O` (stereo partly specified), the growth is -59.9% (active) in experiment [1]; -74.3% (active) in experiment [2]; -22.5% (active) in [3]; -87.3% (active) in experiment [4]; -65% (active) in experiment [5]; -73.4% (active) in experiment [20]. Also, the growth in experiment [6] was -6.39% (active); in experiment [7], -53.2% (active); in experiment [8] it was -12% (active); in [9], -29.4% (active); in [10], -31.2% (active); in experiment [11], 17.8%. In addition, the growth in experiment [12] is -81% (active); in experiment [14] it was -24.3% (active); in experiment [15], -88.2% (active); in [16], -5.14% (active); in [17] it was -96.2% (active); in [18], 22.3%.
As for `ClC1=C(Cl)C(Cl)(C2(Cl)C(Cl)=C(Cl)C(Cl)=C2Cl)C(Cl)=C1Cl`, the growth is 16.9% in [1]; 5.58% (active) in experiment [2]; -25.2% (active) in experiment [3]; -89.6% (active) in experiment [4]; -91.3% (active) in [5]; 67% in experiment [6]. Besides, the growth in experiment [7] was -36.3% (active); in experiment [8], -57.6% (active); in experiment [9], -36.7% (active); in [10], -25.3% (active); in [11], -37.8% (active); in experiment [12], 0.392% (active). The growth was 16.1% in experiment [13]; -30.2% (active) in experiment [14]; 87.1% in experiment [15]; -33.3% (active) in experiment [16]; -77.4% (active) in experiment [17]; 53.3% in [18].
